The panel holds about 83,000 compounds, 20% with a hit somewhere; the sample as a whole holds those more often.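 Compound tested at a single concentration for 48 hours in 96-well plates; a percent growth value below 10 was scored as active.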 Values without a mark were called inactive. Active and inactive are the calls of the source.
Legend:
Assay in all cases: NCI-60 one-dose screen, 48 h (100 = growth as untreated, 0 = no growth, -100 = all killed)
Conditions in all cases: 10 µM unless noted
DU-145 prostate = tested on: DU-145 prostate
K-562 leukemia = tested on: K-562 leukemia
MALME-3M melanoma = tested on: MALME-3M melanoma
MDA-MB-231 breast = tested on: MDA-MB-231 breast
RXF 393 renal = tested on: RXF 393 renal
SF-268 CNS = tested on: SF-268 CNS
SF-295 CNS = tested on: SF-295 CNS
SF-539 CNS = tested on: SF-539 CNS
UACC-257 melanoma = tested on: UACC-257 melanoma
M14 melanoma = tested on: M14 melanoma

Compound | growth (DU-145 prostate) | growth (K-562 leukemia) | growth (MALME-3M melanoma) | growth (MDA-MB-231 breast) | growth (RXF 393 renal) | growth (SF-268 CNS) | growth (SF-295 CNS) | growth (SF-539 CNS) | growth (UACC-257 melanoma) | growth (M14 melanoma)
CCCCc1nc2c(N)nc3ccccc3c2n1Cc1cccc(CN)c1 | 60.2% | 3.82% (active) | 22.6% | 57.3% | 47.6% | 48.7% | 55.8% | 5.63% (active) | -62.3% (active) | -89.2% (active)
COc1ccc(C2CC(c3cccc(OCCCCOc4cccc(C5=NN(C(C)=O)C(c6ccc(OC)cc6)C5)c4)c3)=NN2C(C)=O)cc1 (stereo not given) | 81.6% | 37% | 105% | 77.3% | 95.2% | 74.8% | 44.3% | 81.5% | 46.8% | 85.3%
O=C(CSc1nc2ccccc2c(=O)n1-c1ccc(Cl)c(Cl)c1)Nc1ccc(S(=O)(=O)Nc2ccc(Cl)nn2)cc1 | 101% | 96.5% | 98.5% | 90.8% | 88.1% | 100% | 101% | 90.7% | 93.5% | 86.2%
CN1CCN(Cc2ccc(NC(=O)c3cncc(C#Cc4cnc5ccc(OCC(F)F)nn45)c3)cc2C(F)(F)F)CC1 | -85.8% (active) | 0.0269% (active) | -86.2% (active) | -66.7% (active) | -81% (active) | -56.6% (active) | -76.6% (active) | -90.6% (active) | -33.7% (active) | -89% (active)
CCOP(=O)(OCC)OC[C@]12CC[C@@H](C)[C@H](C)C1C1=CC[C@@H]3[C@@]4(C)CCCNC(C)(C)[C@@H]4CC[C@@]3(C)[C@]1(C)CC2 (stereo not given in full) | 1.04% (active) | -59.7% (active) | 20% | 39% | 16.6% | 37.4% | 18.6% | 60.2% | 13.4% | -65.7% (active)
Nc1nc(=O)n([C@H]2C[C@H](O)[C@@H](CO)O2)cc1C=O | 71.7% | 97.2% | 114% | 85.1% | 103% | 110% | 103% | 100% | 115% | 105%
CN1CCN(Cc2ccc(/C=N/Nc3ccnc4cc(Cl)ccc34)cc2)CC1 | 75.1% | 4.76% (active) | 94.5% | 71.5% | 74.6% | 99.8% | 90% | 64.7% | 111% | 96.9%
CN(C)c1ccc(-c2cc(-c3c[nH]c4ccccc34)nc(N)c2C#N)cc1 | 49.2% | 17.5% | 64.4% | 36% | 2.37% (active) | 52.3% | 26.8% | 37.5% | 56.9% | -27.1% (active)
O=C(CCCCCCNC(=O)C(O)(O)C(F)(F)F)Nc1ncc(-c2ccccc2)s1 | 3.28% (active) | 11.7% | 13.6% | 15.9% | -48.5% (active) | 1.35% (active) | -35.1% (active) | 13.9% | 20.8% | 14.3%
CCN(CC)CCOc1ccc(C(=C(C)Cc2ccc(OC)cc2)c2ccc(OCCN(CC)CC)cc2)cc1 | 74.5% | -4.16% (active) | -75.5% (active) | 55.4% | 41.9% | 70% | 52.8% | -45.9% (active) | 62.6% | -53.6% (active)
Clc1cccc(/C=N/Nc2nc(N/N=C/c3cccc(Cl)c3)nc(N3CCOCC3)n2)c1 | 42.5% | 11.8% | -43.7% (active) | 71.3% | 17.4% | 65.9% | 57.7% | 43.6% | 39.1% | 35.2%
O=C(Nc1ccc(N2CCOCC2)cc1)Nc1ccc2c(ccn2C(=O)c2cccc(F)c2)c1 | 60.2% | 77.3% | 49.4% | 60.1% | -0.178% (active) | 65.2% | 32.5% | 28.3% | 61.2% | 51.3%
C#C[C@]1(O)CC[C@H]2[C@@H]3CC=C4c5sc(NCc6ccccc6)nc5CC[C@]4(C)[C@H]3CC[C@@]21C | 71% | 1.46% (active) | 43.6% | 48.4% | -36% (active) | 47.5% | -57.6% (active) | -39.9% (active) | -10% (active) | 21.4%
Cc1ccc2c(n1)C(=O)C(Cl)=C(Nc1ccc(C(=O)OC(C)(C)C)cc1)C2=O | 97.9% [9.25 µM] | 0.658% [9.25 µM] (active) | 24% [9.25 µM] | 53.9% [9.25 µM] | -19.3% [9.25 µM] (active) | 87.6% [9.25 µM] | 104% [9.25 µM] | 100% [9.25 µM] | 29.5% [9.25 µM] | 61.3% [9.25 µM]
O=c1c2ccccc2cc2n1CCN=C2c1ccccc1 | 102% | 103% | 102% | 96.2% | 96.2% | 97.2% | 103% | 98.6% | 110% | 103%

Source: PubChem BioAssay (NCI)
